Bioassay records from PubChem BioAssay.
Not all results are given here.
aSyn 5UTR act – Activators working through SNCA 5'UTR binding (MLPCN). alpha-synuclein 5'UTR reporter, activators screen. activity score, % (tested at 7.5 µM), hits read low. 300,000 tested, 7.1% active; in the data active = activity score below about -60%
Each line names hits and unclear results; the compound was inactive in the other large screens.

O=C(Nc1cc(S(=O)(=O)N2CCCCC2)ccc1Cl)c1ccccc1NS(=O)(=O)c1ccc(F)cc1	none
COc1ccc(NC(=S)Nc2ccc(N)c([N+](=O)[O-])c2)cc1	aSyn 5UTR act -145
O=C(NCC1CCCO1)c1sc2ccccc2c1Cl (stereo not given)	aSyn 5UTR act -105.6
CC1CCCN(C(=O)Cn2nnc(-c3ccccc3F)n2)C1 (stereo not given)	aSyn 5UTR act -102.6
CC1C/C(=C/c2ccncc2)C(=O)/C(=C/c2ccncc2)C1 (stereo not given)	aSyn 5UTR act -106.6
CCc1cc(C(=O)NNC(=S)Nc2cccc(C)c2)cs1	aSyn 5UTR act -129.8
O=C(CSc1nnc(-c2ccc(F)cc2)o1)N1CCCCC1	aSyn 5UTR act -88
COCCNC(=O)c1ccc(-c2csc(C)n2)cc1	aSyn 5UTR act -64.0
Cc1ccc(-n2nnnc2SCC(=O)NC(=O)Nc2ccc3c(c2)OCCO3)cc1	aSyn 5UTR act -160
C/C(=C\C(=S)Nc1ccccc1)Nc1ccc2ccccc2c1	aSyn 5UTR act -93.8
c1ccc(-c2nnsc2Sc2ccccn2)cc1	aSyn 5UTR act -91
COc1ccccc1N1CCN(Cc2ccc(O)c3ncccc23)CC1	none
CCOC(=O)c1cnn(-c2cc(Oc3ccccc3)ncn2)c1N	aSyn 5UTR act -101
CN1CCN(c2ccc(-c3cccc(NC(=O)COc4ccccc4)c3)nn2)CC1	aSyn 5UTR act -70.1
Cc1cc(NC(=O)c2cc(C3CC3)on2)no1	aSyn 5UTR act -95.7
COc1ccc(N2CCN(C(=O)CSc3ncccc3-c3nc4ccccc4[nH]3)CC2)cc1	aSyn 5UTR act -114
CCSc1nnc(Nc2ccc(C)cc2)s1	aSyn 5UTR act -161
Cc1ccc(-c2nn3cnnc3c3ccccc23)cc1C	none
Cc1ccc(C(=O)c2cc3ccccc3o2)cc1	aSyn 5UTR act -170
O=C(OCc1ccccc1)c1cccc(-c2nnc(-c3ccccc3)o2)c1	aSyn 5UTR act -69
O=C(N/N=C/c1cn(-c2cccs2)nc1-c1ccccc1)c1ccccc1Cl	aSyn 5UTR act -63
Nc1cccn2c(-c3ccc(Cl)cc3)cnc12	aSyn 5UTR act -260
COc1cccc(Cn2c(=O)oc3ccccc32)c1	aSyn 5UTR act -77
O=C(CN1C(=O)S/C(=C\C=C\c2ccccc2)C1=O)Nc1cccc(O)c1	aSyn 5UTR act -218
FC(F)(F)c1ccccc1/C=N/Nc1ccccn1	aSyn 5UTR act -94
Oc1ccc(/C=C/c2cnccn2)cc1	aSyn 5UTR act -171
COCCNc1oc(/C=C/c2ccccc2)nc1C#N	aSyn 5UTR act -146
COc1ccc(-n2c(C)cc(C(=O)CCl)c2C)cc1	none
OC1CCN(Cc2ccc(OCc3ccccc3)cc2)CC1	aSyn 5UTR act -70
CN(C)/N=C/C=C1\CCC/C(=C\c2ccc(F)c(F)c2)C1=O	aSyn 5UTR act -422
O=C(Nc1nc(-c2cc(F)ccc2F)cs1)C1=COCCO1	aSyn 5UTR act -63
Cc1ccc([N+](=O)[O-])cc1N/C=C1\CCc2ccccc2C1=O	aSyn 5UTR act -163.2
COc1ccc(C2CC(c3ccc4ccccc4c3)=NN2C(=O)CN2CCC(C(N)=O)CC2)cc1 (stereo not given)	aSyn 5UTR act -133.7
O=C(NNC1=NCCCCC1)Nc1ccc(Cl)cc1	aSyn 5UTR act -68
C/C(=N\NC(=O)c1c[nH]c2ccccc12)c1ccc2c(c1)OCO2	aSyn 5UTR act -98
Cc1cccc(NC(=O)c2ccc(N3CCOCC3)c([N+](=O)[O-])c2)n1	aSyn 5UTR act -114.7
CCOc1ccc(NC(=O)Nc2cccs2)cc1	aSyn 5UTR act -160.8
O=C(NNC1=NCCCCC1)Nc1cccc(Cl)c1	aSyn 5UTR act -136
CN=c1scc(-c2ccc(OC)cc2)n1/N=C(\C)c1cccnc1	aSyn 5UTR act -156.0
CC(C)(C)c1ccc(-c2noc(-c3ccno3)n2)cc1	aSyn 5UTR act -120
Cc1nc2c(-c3ccc(F)cc3)cnn2c2c1CCC2	aSyn 5UTR act -87
CCc1ccccc1NC(=O)c1ccc(-c2csc(C)n2)cc1	aSyn 5UTR act -143.0
c1ccc(-c2csc(NNC3=NCCCCC3)n2)cc1	aSyn 5UTR act -72
O=C(c1cc2ccccc2oc1=O)N(Cc1cccs1)C1CCS(=O)(=O)C1 (stereo not given)	aSyn 5UTR act -104.1
COc1ccc2nc(NC(=O)Cc3cccs3)sc2c1	aSyn 5UTR act -132
CCCc1cc(C(=O)Nc2cc(Cl)ccc2O)no1	aSyn 5UTR act -162.3
Cc1cccc2nc(COc3ccc(-c4ccccc4)cc3)cn12	aSyn 5UTR act -121
COc1cccc(C2(O)CC(C(F)(F)F)=NN2C(=O)c2ccccn2)c1 (stereo not given)	aSyn 5UTR act -113
Cc1c(C(=O)N2CCc3ccccc32)oc2ccccc12	aSyn 5UTR act -126.1
CC(=O)Nc1ccc(-c2nc3cc(Cl)ccc3o2)cc1	aSyn 5UTR act -73.3
COC(=O)c1cc2c(=O)c3ccccc3oc2nc1C	aSyn 5UTR act -172
CCOC(=O)c1c(C)[nH]c(C(=O)COC(=O)C2CC2C)c1C (stereo not given)	aSyn 5UTR act -143
Cc1nc(NC(=O)c2ccc3c(c2)OCO3)ccc1Br	aSyn 5UTR act -140
Cc1cc(=O)oc2cc(OCc3ccccc3)ccc12	aSyn 5UTR act -130
